# Measured values published in PubChem BioAssay (NCI).
# This is part of a sample that, as a whole, favours compounds with a hit. Of some 79,000 tested, about 15% had one in any assay. Unmarked numbers belong to inactive results. The source made the active and inactive calls. Rule as the data show it: active = growth inhibition above about 70%; inactive = the rest.
# Legend:
# [1] = NCI Yeast Anticancer Drug Screen. Data for the rad52 strain (AID 147);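 also: 0% = growth of vehicle-treated control cultures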; conditions: S. cerevisiae rad52 mutant growth inhibition, hits give high values
# Outline: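 Measured: yeast growth inhibition. System: strain with a defined DNA damage repair alteration. Reference: vehicle-treated control cultures.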
# [2] = NCI Yeast Anticancer Drug Screen. Data for the wt1 strain (AID 149);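 also: 0% = growth of vehicle-treated wt1 cultures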; conditions: S. cerevisiae wt1 strain (SPY 50644) growth inhibition, hits give high values
# Outline: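 Measured: growth of wt1 yeast under compound versus vehicle treatment, reported as inhibition.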
# [3] = NCI Yeast Anticancer Drug Screen. Data for the rad50EPP+ strain (AID 151);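 also: 0% = growth of vehicle-treated control cultures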; conditions: S. cerevisiae rad50 mutant strain, hits give high values
# Outline: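 One strain with a rad50 alteration (rad50EPP+) was compound-treated, its growth then compared to that of vehicle controls.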
# [4] = NCI Yeast Anticancer Drug Screen. Data for the mgt1 strain (AID 153); conditions: S. cerevisiae mgt1 mutant growth inhibition, hits give high values
# Outline: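 After exposure of the mgt1 yeast mutant to compound, growth was measured and reported as inhibition compared with vehicle controls.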
# [5] = NCI Yeast Anticancer Drug Screen. Data for the rad50 strain (AID 155);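 also: 0% = growth of vehicle-only cultures of the same strain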; conditions: S. cerevisiae rad50 strain growth inhibition, hits give high values
# Outline: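 Growth of the mutant yeast was measured after compound exposure and referenced to vehicle-treated cultures.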
# [6] = NCI Yeast Anticancer Drug Screen. Data for the mec2-1 strain (AID 157); conditions: S. cerevisiae mec2-1 strain, hits give high values
# Outline: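 Test agents were screened against the mec2-1 yeast strain, with defined DNA repair or cell cycle alteration. Growth was scored as inhibition against vehicle-only controls.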
# [7] = NCI Yeast Anticancer Drug Screen. Data for the rad14 strain (AID 159);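 also: 0% = growth of vehicle-treated control cultures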; conditions: S. cerevisiae rad14 strain growth inhibition, hits give high values
# Outline: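 Here, inhibition of yeast growth was measured after compound exposure, using a strain with a genetic defect in DNA damage repair and vehicle-treated cultures as the reference.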
# [8] = NCI Yeast Anticancer Drug Screen. Data for the sgs1 mgt1 strain (AID 161);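 also: 0% = growth of cultures given vehicle only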; conditions: S. cerevisiae sgs1 mgt1 strain, hits give high values
# Outline: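 Mutant yeast exposed to compound; growth scored against vehicle-only wells.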
# [9] = NCI Yeast Anticancer Drug Screen. Data for the CLN2oe strain (AID 163);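 also: 0% = growth of vehicle-only control cultures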; conditions: S. cerevisiae CLN2oe strain, hits give high values
# Outline: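 Here, growth inhibition in a cell-cycle-altered yeast strain after compound exposure was quantified against vehicle control growth.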
# [10] = NCI Yeast Anticancer Drug Screen. Data for the cln2 rad14 strain (AID 165);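 also: 0% = growth equal to vehicle treated cultures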; conditions: S. cerevisiae cln2 rad14 strain, hits give high values
# Outline: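 Growth of compound-exposed yeast (cln2 rad14 genotype) measured and expressed as inhibition relative to vehicle.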
# [11] = NCI Yeast Anticancer Drug Screen. Data for the bub3 strain (AID 167); conditions: S. cerevisiae bub3 mutant strain, hits give high values
# Outline: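 Whole-cell yeast assay. The mutant strain was incubated with compounds, and growth inhibition was determined by comparison with vehicle-treated cells.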
# [12] = NCI Yeast Anticancer Drug Screen. Data for the wt2 strain (AID 169);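 also: 0% = growth of vehicle-treated yeast cultures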; conditions: S. cerevisiae wt2 strain growth inhibition, hits give high values
# Outline: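 Genetically defined yeast strains from a DNA-repair/cell-cycle panel were used. Compound-exposed yeast growth was measured, and the inhibition was calculated relative to vehicle treatment.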
# [13] = NCI Yeast Anticancer Drug Screen. Data for the mlh1 strain (AID 171);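 also: 0% = growth of vehicle-treated control cultures of the same strain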; conditions: S. cerevisiae mlh1 strain growth inhibition, hits give high values
# Outline: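 Here the genetically defined yeast mutant is grown with each compound, and the extent to which its growth falls below that of vehicle-exposed cells is reported.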
# [14] = NCI Yeast Anticancer Drug Screen. Data for the sgs1 strain (AID 173);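 also: 0% = growth of vehicle-only control cultures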; conditions: S. cerevisiae sgs1 mutant, hits give high values
# Outline: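 Relative growth inhibition, referenced to vehicle, was determined in a yeast strain with a defined alteration affecting DNA damage repair or cell cycle control after compound exposure.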
# [15] = NCI Yeast Anticancer Drug Screen. Data for the mlh1 rad18 strain (AID 175); conditions: S. cerevisiae mlh1 rad18 strain growth inhibition, hits give high values
# Outline: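 In this whole-cell yeast screen, a strain with altered DNA damage repair is challenged with compound, and its growth is measured against matched vehicle-treated controls.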
# [16] = NCI Yeast Anticancer Drug Screen. Data for the rad18 strain (AID 177); conditions: S. cerevisiae rad18 mutant growth inhibition, hits give high values
# Outline: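 Screen uses a yeast strain with a defined lesion in DNA damage repair; compound effect is read as loss of growth compared to untreated vehicle cultures.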
# [17] = at 5.0 µM (retest, dose inferred, filed as 0.5)
# [18] = at 50.0 µM (retest, dose inferred, filed as 5.0)
smiles,measurement,setting,value
Cc1c(N)nc([C@H](CC(N)=O)NC[C@H](N)C(N)=O)nc1C(=O)N[C@H](C(=O)N[C@H](C)[C@@H](O)[C@H](C)C(=O)N[C@H](C(=O)NCCc1nc(-c2nc(C(=O)NCCC[S+](C)C)cs2)cs1)[C@@H](C)O)C(OC1OC(CO)C(O)C(O)C1OC1OC(CO)C(O)C(OC(N)=O)C1O)c1cnc[nH]1 (stereo partly drawn),growth inhibition,[1]; at 1.2 µM,7%
same,growth inhibition,[1]; at 3.7 µM,19%
same,growth inhibition,[1]; at 11.0 µM,54%
same,growth inhibition,[1]; at 33.0 µM,91% (active)
same,growth inhibition,[1]; at 100.0 µM,96% (active)
same,growth inhibition,[2]; at 1.2 µM,0%
same,growth inhibition,[2]; at 3.7 µM,1%
same,growth inhibition,[2]; at 11.0 µM,11%
same,growth inhibition,[2]; at 33.0 µM,27%
same,growth inhibition,[2]; at 100.0 µM,74% (active)
same,growth inhibition,[3]; at 1.2 µM,0%
same,growth inhibition,[3]; at 3.7 µM,7%
same,growth inhibition,[3]; at 11.0 µM,31%
same,growth inhibition,[3]; at 33.0 µM,68%
same,growth inhibition,[3]; at 100.0 µM,94% (active)
same,growth inhibition,[4]; at 1.2 µM,-3%
same,growth inhibition,[4]; at 3.7 µM,2%
same,growth inhibition,[4]; at 11.0 µM,11%
same,growth inhibition,[4]; at 33.0 µM,35%
same,growth inhibition,[4]; at 100.0 µM,91% (active)
same,growth inhibition,[5]; at 1.2 µM,8%
same,growth inhibition,[5]; at 3.7 µM,27%
same,growth inhibition,[5]; [17],98% (active)
same,growth inhibition,[5]; at 11.0 µM,63%
same,growth inhibition,[5]; at 33.0 µM,94% (active)
same,growth inhibition,[5]; [18],99% (active)
same,growth inhibition,[5]; at 50.0 µM,93.2% (active)
same,growth inhibition,[5]; at 100.0 µM,95% (active)
same,growth inhibition,[6]; at 1.2 µM,1%
same,growth inhibition,[6]; at 3.7 µM,12%
same,growth inhibition,[6]; [17],99% (active)
same,growth inhibition,[6]; at 11.0 µM,29%
same,growth inhibition,[6]; at 33.0 µM,52%
same,growth inhibition,[6]; [18],99% (active)
same,growth inhibition,[6]; at 50.0 µM,93.5% (active)
same,growth inhibition,[6]; at 100.0 µM,94% (active)
same,growth inhibition,[7]; at 1.2 µM,4%
same,growth inhibition,[7]; at 3.7 µM,11%
same,growth inhibition,[7]; at 11.0 µM,29%
same,growth inhibition,[7]; at 33.0 µM,78% (active)
same,growth inhibition,[7]; at 100.0 µM,95% (active)
same,growth inhibition,[8]; [17],98% (active)
same,growth inhibition,[8]; [18],99% (active)
same,growth inhibition,[8]; at 50.0 µM,93.3% (active)
same,growth inhibition,[9]; at 1.2 µM,2%
same,growth inhibition,[9]; at 3.7 µM,-7%
same,growth inhibition,[9]; at 11.0 µM,14%
same,growth inhibition,[9]; at 33.0 µM,43%
same,growth inhibition,[9]; at 100.0 µM,94% (active)
same,growth inhibition,[10]; [17],96% (active)
same,growth inhibition,[10]; [18],98% (active)
same,growth inhibition,[10]; at 50.0 µM,89.8% (active)
same,growth inhibition,[11]; at 1.2 µM,-2%
same,growth inhibition,[11]; at 3.7 µM,2%
same,growth inhibition,[11]; [17],98% (active)
same,growth inhibition,[11]; at 11.0 µM,14%
same,growth inhibition,[11]; at 33.0 µM,53%
same,growth inhibition,[11]; [18],99% (active)
same,growth inhibition,[11]; at 50.0 µM,93.7% (active)
same,growth inhibition,[11]; at 100.0 µM,91% (active)
same,growth inhibition,[12]; at 1.2 µM,0%
same,growth inhibition,[12]; at 3.7 µM,2%
same,growth inhibition,[12]; at 11.0 µM,21%
same,growth inhibition,[12]; at 33.0 µM,54%
same,growth inhibition,[12]; at 100.0 µM,93% (active)
same,growth inhibition,[13]; at 1.2 µM,0%
same,growth inhibition,[13]; at 3.7 µM,4%
same,growth inhibition,[13]; at 11.0 µM,18%
same,growth inhibition,[13]; at 33.0 µM,61%
same,growth inhibition,[13]; at 100.0 µM,95% (active)
same,growth inhibition,[14]; at 1.2 µM,2%
same,growth inhibition,[14]; at 3.7 µM,8%
same,growth inhibition,[14]; at 11.0 µM,31%
same,growth inhibition,[14]; at 33.0 µM,77% (active)
same,growth inhibition,[14]; at 100.0 µM,96% (active)
same,growth inhibition,[15]; [17],99% (active)
same,growth inhibition,[15]; [18],99% (active)
same,growth inhibition,[15]; at 50.0 µM,92.8% (active)
same,growth inhibition,[16]; at 1.2 µM,6%
same,growth inhibition,[16]; at 3.7 µM,27%
same,growth inhibition,[16]; at 11.0 µM,67%
same,growth inhibition,[16]; at 33.0 µM,94% (active)
same,growth inhibition,[16]; at 100.0 µM,97% (active)
